Laboratory results as given in PubChem BioAssay (NCI).
Compounds without any hit were thinned out: in the full panel of roughly 83,000, 20% have a hit.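 Compound tested at a single concentration for 48 hours in 96-well plates; a percent growth value below 10 was scored as active.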 Unmarked numbers belong to inactive results. The source made the active and inactive calls.

system: SR leukemia; test: NCI-60 one-dose screen, 48 h (100 = growth as untreated, 0 = no growth, -100 = all killed); conditions: 10 µM
Description: Growth inhibition of the SR human tumor cell line is measured as a screen for anti-cancer activity. Cells are grown in 96 well plates and exposed to the test compound for 48 hours. Compounds are tested at a single concentration, which is 10^-5 M for most compounds. The reported endpoint is percent growth (GI% or GIPRCNT), where numbers from 0 - 100% represent growth inhibition, and numbers from -100% - 0 represent cell death. For example, a value of 40 represents 60% growth inhibition. A value of 0 means no net growth occurred over the course of the experiment. A value of -40 indicates 40% of cells at the beginning of the experiment died by the end of the experiment. A value of -100 means all cells are dead at the end of the experiment.
NCI-60 Human Tumor Cell Lines Screen was performed using the standard one-dose NCI protocol, which is described in more detail at https://dtp.cancer.gov/discovery_development/nci-60/default.htm.
Compounds with GIPRCNT values below 10 were considered active. Activity score was based on GIPRCNT using the following formula: […]
Score is 0 for GIPRCNT values of 100 or above, 50 for GIPRCNT values of 0, and 100 for GIPRCNT values of -100.

Row | Structure (SMILES) | growth
1 | Cc1ccc(N=Nc2ccccc2)cc1 | 90.3%
2 | CC(C)(C)OC(=O)CC(S(=O)(=O)c1ccccc1)S(=O)(=O)c1ccccc1 | 77.9%
3 | CC(C)(C)c1ccc(S(=O)(=O)N[C@H]2CC[C@H]3[C@@H]4CCc5cc(O)ccc5[C@H]4CC[C@]23C)cc1 | 20.5%
4 | CN1CCc2c(sc3nc4n(-c5ccc(Cl)cc5)c(=O)[nH]n4c(=O)c23)C1 | 97.6%
5 | COc1cc2c(Nc3ccc(-c4ccc(N)cc4)cc3)ncnc2c(OC)c1OC | 31.8%
6 | COc1ccc(/C(=N\N)C(=O)c2ccccc2)cc1 (tested in a mixture with another compound) | 111%
7 | CCOC(=O)c1cc(C(=O)c2cc(OC)cc(OC)c2)n2ncc3ccccc3c12 | 4.68% (active)
8 | CCCc1nc(C(C)(C)O)c(C(=O)O)n1Cc1ccc(-c2ccccc2-c2nn[nH]n2)cc1 | 85.9%
9 | CC[C@@H](C(=O)[C@H](C)[C@H](O)[C@@H](C)[C@H]1O[C@H]([C@@H](CC)C(=O)O)CC[C@H]1C)C1O[C@]2(C=C[C@@H](O)[C@]3(CC[C@@](C)([C@H]4CC[C@](O)(CC)[C@H](C)O4)O3)O2)[C@H](C)C[C@@H]1C (stereo not given in full) | 22.5%
10 | COc1cc(NC(=O)Nc2cnc(Nc3ccc(N4CCOCC4)cc3)nc2Oc2cccc(OC)c2)cc(OC)c1 | 46.1%
11 | COc1cc(C2C(C#N)=C(N)Oc3cc(O)ccc32)cc(OC)c1OC (stereo not given) | 11.4%
12 | CCOC(=O)C(C)(c1ccccc1)c1ccccc1 | 100%
13 | CN(C)CCCOc1ccc(OCCCN(C)C)c2c1C(=O)c1ccccc1C2=O | 2.73% (active)
14 | CCOC(=O)N/N=C/c1ccc(OC)c(OC)c1 | 105%
15 | CC(C)C[C@H](NC(=O)Cn1cccc(CNC(=O)c2ccccc2)c1=O)B(O)O | 16.4%
16 | N=C1S/C(=C/c2ccc(-c3ccc4c(c3)C(=O)NC4=O)o2)C(=O)N1c1ccc(Br)cc1 | 25%
17 | COc1ccc(-c2nnc(SCC(=O)Nc3ccc(C(=O)/C=C/c4ccccc4)cc3)n2-c2ccccc2)cc1OC | 57.5%
18 | CN(C)c1ncnc2c1nnn2C1OC(CO)C(O)C1O (stereo not given) | 31.3%
19 | O=C(O)c1ccc(-n2cc(CNc3ccc(Oc4ccccc4)cc3)c(-c3ccccc3)n2)cc1 | 38.6%
20 | COc1cc(-c2nn(-c3ccc(NC(=O)NCCNS(=O)(=O)c4ccc(F)cc4)cc3)cc2-c2ccncc2)ccc1Cl | 1.26% (active)

Row | Structure (SMILES) | growth
21 | Cc1cc(C(C#N)c2ccc(Cl)cc2)c(Cl)cc1NC(=O)c1cc(I)cc(I)c1O (stereo not given) | 27.6%
22 | COc1ccc2nc3cc(Cl)ccc3c(Nc3cc(CN4CCCC4)c(O)c(CN4CCCC4)c3)c2n1 | -18.6% (active)
23 | O=C(Nc1ccc(NS(=O)(=O)c2ccc(F)cc2)cc1)C12CC3CC(CC(C3)C1)C2 | 75.5%
24 | O=c1[nH]c(=O)n(C2C[C@H](O)[C@@H](CO)O2)cc1C(F)(F)F (stereo not given in full) | 91.9%
25 | CC1C(=NC(=O)c2cnccn2)C(C)C(c2ccc(Cl)cc2)NC1c1ccncc1 (stereo not given) | 126%
26 | CCN(CC)CCCOc1cccc2c1C(=O)c1cccc(OCCCN(CC)CC)c1C2=O | 3.15% (active)
27 | N#CC1=CC2CN(Cc3ccccc3)C1C1C(=O)N(c3ccccc3)C(=O)C21 (stereo not given) | 93.4%
28 | N#Cc1c(N)nc(-c2cc(F)cc(C(F)(F)F)c2)nc1-c1ccccc1F | 23.6%
29 | O=C1c2ccccc2-c2c1c1cccnc1c(=O)n2C[C@H](O)CO | 11.6%
30 | O=C(O)c1cn(C2CC2)c2cc(N3CCN(C(=O)c4cc(-c5ccc(Cl)cc5)nc5ccccc45)CC3)c(F)cc2c1=O | 47.4%
31 | COc1ccc(-c2nn(-c3cccc(Cl)c3)cc2-c2c(C#N)c(=O)n3[nH]c(-c4ccc(C)cc4)nc3c2C#N)cc1 | 1.64% (active)
32 | CCN(CC)c1ccc(/C=C2\SC(=O)C(Nc3nnc(-c4cccnc4SCc4ccccc4)o3)C2=O)cc1 (stereo not given) | 11.8%
33 | COc1ccc(-c2nn(-c3cccc(Cl)c3)cc2-c2nc(N)[nH]c(=O)c2C#N)cc1 | 19.3%
34 | NC1=NC(c2ccc(Cl)cc2)C2=C(N1)/C(=C/c1ccc(Cl)cc1)CCC2 (stereo not given) | 20.8%
35 | c1ccc(/C(=N\Nc2ccc3ccccc3n2)c2ccccn2)cc1 | -23.6% (active)
36 | Cc1ccc(-c2c3c(N)nc(-c4cccnc4)nc3nc3c2c(C)nn3-c2ccccc2)cc1 | 82.5%
37 | CN1C(=O)C2(Nc3cc(Cl)ccc3S2)c2cc(Cl)ccc21 (stereo not given) | 70.6%
38 | Clc1ccc(C2=NN=C3C(Cc4ccccc4)=Nc4ccccc4N3C2)cc1 | 25.4%
39 | Clc1nc2ccccc2cc1Cn1nnc(Cc2ccccc2)n1 | 37%
40 | CNC(=O)c1cn(C2CC2)c2cc(N3CCN(C(=O)c4cc(OC)c(OC)c(OC)c4)CC3)c(F)cc2c1=O | 92.2%
